# Experimental data taken from the supplement of paper PMC7858590.
# Where “and” joins values, the source holds several entries; their conditions need not be identical. Equal entries are not always repeated. ± gives the standard deviation of the averaged measurements. The full ranking holds about 3,800 compounds; the median of “cell shape (eccentricity) Z-score vs DMSO control” is about 1.1, and the lowest 2% start at about -4.7. This excerpt belongs to a sample that is enriched for the lowest values.
# System: human monocyte-derived macrophages (M0)
# Assay: cell shape (eccentricity) Z-score vs DMSO control; higher = more elongated, M2-like morphology
# Conditions: 20 µM; 24 h; macrophage state: M0 (M-CSF)
# Experimental: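 Primary human monocyte-derived macrophages (M-CSF differentiated, pooled from 4 donors, 5000 cells/well in 384-well plates) were treated with each compound at 20 uM for 24 h, then fixed and stained with phalloidin/DAPI and imaged on an Opera Phenix (6 fields, about 1000 cells/well). Cell eccentricity was measured with CellProfiler, and a Z-score (t-test) was computed against 4 DMSO control wells in the same row. Negative values mean round (M1-like) cells and positive values mean elongated (M2-like) cells; the paper's hit cutoffs are Z <= -4 (M1) and Z >= 6 (M2). Scale: negative = round, M1-like.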
row,SMILES,cell shape (Z-score)
1,COc1ccnc(CS(=O)c2nc3cc(OC(F)F)ccc3[nH]2)c1OC (stereo unspecified),-1.46
2,COc1c(OC)c(O)c2c(=O)c(O)c(-c3ccccc3)oc2c1OC,4.23
3,CC1(C)O[C@@H]2CC3C4CCC5=CC(=O)C=C[C@]5(C)[C@@]4(F)[C@@H](O)C[C@]3(C)[C@]2(C(=O)CO)O1 (stereo partly specified),-2.57
4,O=C1c2ccccc2-c2nc3nonc3nc21,-6.25
5,OCc1ccc(-c2ccc(-c3ccc(CO)s3)o2)s1,-3.3 and -5.19
6,CNCCC(Oc1ccccc1OC)c1ccccc1 (stereo unspecified),1.09
7,CC(C)[C@@H]1CC[C@@]2(C)CCC[C@@](C)(O)[C@@H]2[C@H]1OC(=O)/C=C/c1ccccc1,2.15
8,OCCOCCN1CCN(C2=Nc3ccccc3Sc3ccccc32)CC1,2.19
9,COC(=O)C1=CO[C@@H](O[C@@H]2O[C@H](CO)[C@@H](O)[C@H](O)[C@H]2O)[C@H]2[C@@H]1C=CC21C=C([C@H](C)O)C(=O)O1 (stereo partly specified),2.96
10,N=C(NCCCCCCNC(=N)NC(=N)Nc1ccc(Cl)cc1)NC(=N)Nc1ccc(Cl)cc1,-6.88
11,O=C(O)c1ccc(NCc2nc3cc4ccccc4cc3[nH]2)cc1,1.43
12,Cn1c(=O)c2c(n(C)c1=O)n(C)c(=O)n2C,0.458
13,COc1ccc(C2Oc3cc(OC)ccc3CC2O)cc1 (stereo unspecified),1.66 ± 1.2
14,COc1ccc(/C=C/C(=O)c2cc(O)ccc2O)cc1,2.34
15,CO[C@@]12[C@@H]3NC3CN1C1=C(C(=O)C(N)=C(C)C1=O)[C@@H]2COC(N)=O (stereo partly specified),-5.51
16,Nc1ccc(/N=N/c2ccccc2)c(N)n1,-1.01
17,CON=C(C(=O)NC1C(=O)N2C(C(=O)O)=C(CSc3nc(=O)c(=O)[nH]n3C)CSC12)c1csc(N)n1 (stereo unspecified),-0.265
18,O=C(O)Cc1nn(Cc2nc3cc(C(F)(F)F)ccc3s2)c(=O)c2ccccc12,1.57
19,C=C(COC(=O)C(C)C)C1Oc2cc(C(C)=O)ccc2C1OC(=O)C(C)C (stereo unspecified),1.56
20,Nc1ccc(S(=O)(=O)NC(=O)c2ccccc2)cc1,0.441
21,C/C(=C\CC[C@@H](C)[C@H]1CC[C@@]2(C)C3CC[C@H]4C(C)(C)[C@@H](OC5OC(CO)C(OC6OC(CO)C(O)C(O)C6O)C(O)C5O)CC[C@@]45C[C@@]35CC(O)[C@]12C)C(=O)O (stereo partly specified),0.155
22,C=C1[C@@H](C2=CC(=O)OC2)CC[C@@]2(O)[C@@H]1CC1[C@H]2CC[C@@H]2C[C@@H](O[C@H]3O[C@@H](C)[C@@H](O[C@@H]4O[C@H](CO[C@@H]5O[C@H](CO)[C@@H](O)[C@H](O)[C@H]5O)[C@@H](O)[C@H](O)[C@H]4O)[C@H](OC)[C@H]3O)CC[C@]12C (stereo partly specified),-4.99
23,CC(=O)OCC(Cc1ccccc1)NC(=O)C(Cc1ccccc1)NC(=O)c1ccccc1 (stereo unspecified),0.368
24,COc1cc(C(C)/C=C(/C)CC(=O)O)oc(=O)c1C (stereo unspecified),0.462 ± 0.48
25,Cc1ccc(O)c(N=Nc2ccccc2)n1,-7.89
26,O=C(Nc1ccc([N+](=O)[O-])cc1O)Nc1ccccc1Br,-4.95 ± 7.5

row,SMILES,cell shape (Z-score)
1,CN1C(C(=O)Nc2ccccn2)C(=O)c2ccccc2S1(=O)=O (stereo unspecified),1.33
2,Cc1ccc(/C(=C\CN2CCCC2)c2ccccn2)cc1,1.6
3,CCOC(=O)C1C(=O)C(=O)Nc2ccccc21 (stereo unspecified),2.09
4,C[C@@H]1O[C@@H](O[C@@H]2[C@@H](O)[C@H](O[C@@H]3[C@@H](O)[C@@H](O)[C@H](O[C@H]4[C@H](OC(=O)[C@]56CCC(C)(C)C[C@H]5C5=CCC7[C@@]8(C)C[C@H](O)[C@H](O[C@@H]9O[C@H](C(=O)O)[C@@H](O)[C@H](O)[C@H]9O)[C@@](C)(CO)C8[C@H](O)C[C@@]7(C)[C@]5(C)C[C@H]6O)O[C@@H](CO)[C@@H]4O)O[C@H]3C)OC[C@H]2O)[C@H](O)[C@H](O)[C@H]1O (stereo partly specified),-6.05
5,CC1(C)C(=O)C=C[C@@]2(C)C1CC(=O)[C@]1(C)C2CC[C@@]2(C)[C@H](c3ccoc3)OC(=O)[C@H]3O[C@]321 (stereo partly specified),-1.42
6,CC(C)(C)CC(C)(C)c1ccc(OCCOCC[N+](C)(C)Cc2ccccc2)cc1,-0.216
7,CC1(C)CC[C@]2(C(=O)O[C@@H]3O[C@H](CO)[C@@H](O)[C@H](O)[C@H]3O)CC[C@]3(C)C(=CCC4[C@@]5(C)C[C@H](O)[C@H](O[C@@H]6O[C@H](C(=O)O)[C@@H](O)[C@H](O)[C@H]6O)[C@@](C)(CO)C5CC[C@]43C)C2C1 (stereo partly specified),0.273
8,COc1cc2c(c(OC)c1OC)CCc1cc(O)c(O)cc1-2,-0.208
9,C=C1CC(O)C2C(=C)C(=O)OC2C2C(=C)C(OC3OC(CO)C(O)C(OC(=O)/C=C/c4ccc(O)c(O)c4)C3O)CC12 (stereo unspecified),-1.95
10,CC(=O)O[C@H]1C(=O)[C@@]2(C)[C@H]([C@H](OC(=O)c3ccccc3)[C@]3(O)C[C@H](OC(=O)[C@H](O)[C@@H](NC(=O)c4ccccc4)c4ccccc4)C(C)=C1C3(C)C)[C@]1(OC(C)=O)CO[C@@H]1C[C@@H]2O,-5.5
11,C=C1[C@H]2CC[C@@]3(C)[C@H](c4ccoc4)OC(=O)C[C@]13O[C@H]1C[C@H](O)C(C)(C)[C@H](CC(=O)OC)[C@]12C,-1.66
12,OC1(c2ccc(Cl)c(C(F)(F)F)c2)CCN(CCCC(c2ccc(F)cc2)c2ccc(F)cc2)CC1,-6.96
13,CCOC(=O)C1=C(C)NC(C)=C(C(=O)OC)C1c1cccc([N+](=O)[O-])c1 (stereo unspecified),1.64
14,OC(CN1CCNCC1)Cn1c2ccc(Br)cc2c2cc(Br)ccc21 (stereo unspecified),-4.09
15,O=C1c2ccccc2CCC1CNCCc1ccc(O)cc1 (stereo unspecified),2.69
16,CC(=O)O[C@H]1CC[C@@]2(C)C(C[C@@H](OC(C)=O)[C@]3(C)C2CC[C@@]2(C)[C@H](c4ccoc4)OC(=O)[C@H]4O[C@]423)C1(C)C (stereo partly specified),-2.07
17,C=C1CC[C@@H]2[C@](C)(CO)[C@H](O)CC[C@@]2(C)[C@@H]1CC(O)C1=CCOC1=O (stereo partly specified),-2.2 ± 3.4
18,COc1cc(O)c2c(c1)C(=O)c1cc(C)cc(O)c1C2=O,2.65
19,CCC(C)n1ncn(-c2ccc(N3CCN(c4ccc(OC[C@H]5CO[C@](Cn6cncn6)(c6ccc(Cl)cc6Cl)O5)cc4)CC3)cc2)c1=O (stereo partly specified),0.541
20,COc1cc(C[C@@H]2COC(c3ccc(O[C@@H]4O[C@H](CO)[C@@H](O)[C@H](O)[C@H]4O)c(OC)c3)[C@@H]2CO)ccc1O[C@@H]1O[C@H](CO)[C@@H](O)[C@H](O)[C@H]1O (stereo partly specified),2.98
21,COC(=O)Nc1nc2cc(Sc3ccccc3)ccc2[nH]1,-2.59 ± 3.9
22,O=C(O)CN1C(=O)c2cccc3cccc(c23)C1=O,-6.86
23,COc1ccc(C(=O)/C=C/c2ccccc2)cc1,3.14
24,C/C(=C\Cc1c(O[C@@H]2O[C@H](CO)[C@@H](O)[C@H](O)[C@H]2O)ccc2ccc(=O)oc12)CO,0.962 ± 0.97
25,CC(=O)O[C@H]1[C@H](Oc2ccccc2COC(=O)C2(O)C=CCCC2=O)O[C@H](CO)[C@@H](O)[C@@H]1O (stereo partly specified),1.32
26,CC(=O)O[C@H]1C[C@@H](O)C(C)(C)C2C[C@@H](OC(C)=O)[C@]3(C)C(CC[C@@]4(C)[C@H](c5ccoc5)OC(=O)C5OC543)[C@]21C (stereo partly specified),-2.78

row,SMILES,cell shape (Z-score)
1,O=C(/C=C/c1ccccc1)CC(O)CCc1ccccc1 (stereo unspecified),-0.2
2,C=C1C(=O)O[C@H]2[C@H]1CC/C(C)=C/CC[C@@]1(C)O[C@@H]21,-3.88
3,CN[C@H]1CC[C@@H](c2ccc(Cl)c(Cl)c2)c2ccccc21,-5.32
4,CC(C)=CCc1c(O)cc(O)c2c1OC(c1ccc(O)c(O)c1)CC2=O (stereo unspecified),1.24
5,CC1OC(O[C@H]2[C@@H](O)C[C@@]3(C)C([C@H](O)C[C@]4(C)C3CC=C3[C@@H]5CC(C)(C)CC[C@]5(C(=O)OC5OC(C)C(OC6OCC(OC7OCC(O)C(OC8OCC(O)C(O)C8O)C7O)C(O)C6O)C(O)C5O)CC[C@]34C)[C@]2(C)CO)C(O)C(OC2OC(CO)C(O)C(O)C2O)C1O (stereo partly specified),0.543
6,O=C1NN(C(=O)Nc2ccc(Br)cc2)[C@@H](c2ccccc2)[C@@H]1c1ccccc1,1.43
7,CC(Cc1ccc(O)c(O)c1)(NN)C(=O)O (stereo unspecified),-0.173
8,C/C=C/C#CC#C[C@@H](O[C@@H]1O[C@H](CO)[C@@H](O)[C@H](O)[C@H]1O)[C@H](O)/C=C/CCCO,-5.71
9,Nc1ccccc1NC(=O)c1ccc(CNC(=O)OCc2cccnc2)cc1,-10.6 ± 0.74
10,CC1(C)CC[C@@]2(C(=O)O[C@@H]3O[C@H](CO)[C@@H](O)[C@H](O)[C@H]3O)C(C1)C1=CCC3[C@@]4(C)CC[C@@H](O[C@@H]5O[C@H](CO)[C@@H](O)[C@H](O)[C@H]5O[C@@H]5O[C@H](CO)[C@@H](O)[C@H](O)[C@H]5O)C(C)(C)C4CC[C@@]3(C)[C@]1(C)C[C@H]2O (stereo partly specified),0.124 ± 0.97
11,O=C(O)/C=C/c1ccccc1O[C@@H]1O[C@H](CO)[C@@H](O)[C@H](O)[C@H]1O,1.56
12,CC1(C)C2CC[C@]3(C)C(C(=O)C=C4[C@H]5C[C@@](C)(C(=O)O)CC[C@]5(C)CC[C@]43C)[C@@]2(C)CC[C@@H]1O (stereo partly specified),0.344
13,Oc1ccc(-c2nc(-c3ccc(F)cc3)c(-c3ccncc3)[nH]2)cc1,-5.27
14,COc1ccc(/C=C/C(=O)c2ccc(O)cc2O)cc1,-5.34
15,COC(=O)Nc1nc2cc(C(=O)C3CC3)ccc2[nH]1,-3.64
16,COc1ccc2c(C)cc(=O)oc2c1,4.64
17,CCOC(=O)[C@H](CCc1ccccc1)N[C@@H](C)C(=O)N1Cc2ccccc2C[C@H]1C(=O)O,2.22
18,CCOc1ccc(Cc2cc([C@@H]3O[C@H](CO)[C@@H](O)[C@H](O)[C@H]3O)ccc2Cl)cc1,-0.0179
19,COC1=CC(=O)O[C@@H](/C=C/c2ccccc2)[C@@H]1O,-1.25
20,CC1(C)CCC(C)(C)c2cc([C@@H](O)C(=O)Nc3ccc(C(=O)O)cc3F)ccc21,5.37
21,CC(C)N1C[C@@H](C)[C@H](CN(C)Cc2ccc(Oc3ccccc3)cc2)Oc2c(NC(=O)c3ccncc3)cccc2C1=O,2.27
22,CCC1(c2ncc[nH]2)Cc2ccccc2O1 (stereo unspecified),1.92
23,COc1cc2c(c(OC)c1)C(=O)OC(C)C2 (stereo unspecified),-2.38
24,C=C1C(=O)O[C@H]2C1CCC(C)=C1C(=O)C=C(C)[C@@H]12 (stereo partly specified),-3.7
